The results in this text go back to PubChem BioAssay (NCATS).

Assay [1] can be described thus: Drug repurposing screens with cells derived from glioblastoma tumor samples (AID 1345199). Also: nearly all actives have a fitted effect of over 40% in size. Also: potency is read from the fitted curve at half-maximal effect. As to activity, negative = cell killing: % is scaled to controls: 0 for no effect and ±100 for the full control effect. Particulars: GBM patient neurospheres viability, ATP luminescence, 48 h. The essentials: (§1)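 Four patient lines of CD133+ GBM neurospheres were screened at several concentrations; hits were retested in those lines plus three slower-growing GBM lines, using 48-hour treatment and ATP-based viability.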

The test system of another assay is astro (control astrocytes). Described as above. Particulars: viability, ATP luminescence, 48 h; series mostly up to 45.9 µM. An outline of the steps:
as §1

The target of assay [2] is Nuclear receptor subfamily 1 group I member 2 (Rattus norvegicus) (UniProt Q9R1A7). The experiment in a line: qHTS assay for small molecule activators of the rat pregnane X receptor (rPXR) signaling pathway (AID 651751; call rule not given here; also: 0% is about no effect). The note with it: rPXR reporter cells, luciferase (One-Glo), 24 h.
Sequence of Nuclear receptor subfamily 1 group I member 2 (Rattus norvegicus) (Q9R1A7 whole entry, looked up): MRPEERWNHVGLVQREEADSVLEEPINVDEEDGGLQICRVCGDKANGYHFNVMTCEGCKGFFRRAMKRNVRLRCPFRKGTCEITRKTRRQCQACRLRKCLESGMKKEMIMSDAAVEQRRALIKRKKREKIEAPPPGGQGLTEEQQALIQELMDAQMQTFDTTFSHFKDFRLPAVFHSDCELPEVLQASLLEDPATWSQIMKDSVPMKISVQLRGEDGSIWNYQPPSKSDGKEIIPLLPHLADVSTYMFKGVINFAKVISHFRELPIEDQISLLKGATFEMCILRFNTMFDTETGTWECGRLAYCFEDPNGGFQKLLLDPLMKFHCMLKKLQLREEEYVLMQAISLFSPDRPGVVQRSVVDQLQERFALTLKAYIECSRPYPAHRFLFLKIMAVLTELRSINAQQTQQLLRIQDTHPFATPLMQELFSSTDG
The nature of assay [3]: qHTS assay for small molecule activators of the human pregnane X receptor (PXR) signaling pathway (AID 720659; call rule not given here; also: 0% is about no effect). Particulars: DPX-2 HepG2 CYP3A4-luciferase, 24 h; series mostly up to 92.3 µM.
Where [4] appears, read: at 45.9 µM (top of the series), tumour line B.
Where [5] appears, read: at 45.9 µM (top of the series), tumour line D.
Where [6] appears, read: at 46.1 µM (top of the series), tumour line C.

Molecules are shown by their SMILES. Values joined by “and” are separate entries in the source; they are usually repeats but may differ in a detail not shown here. Equal values may be shown once. A number with no mark means an inactive call. Records with an inconclusive call do not appear. The source holds several records for some structures; these can differ, active in one and inactive in another. Active and inactive are the calls of the source. Unless noted, calls follow the shape of the dose curve; as a rule, active = well fitted inhibition curve with a large enough effect; inconclusive = small, poorly fitted or top-dose-only effect; inactive = flat fitted curve, though single readings scatter.

Take `Cc1cccc(Nc2ncccc2C(=O)O)c1C`: the activity, negative = cell killing was -17.7% in assay [1] (setting [4]), -8.87% in assay [1] (setting [5]) and -27.1% in assay [1] (setting [6]). Further, the Potency entry in the assay on astro was “inactive”.
As to `OC[C@H]1O[C@@H]2O[C@H]3[C@H](O)[C@@H](O)[C@@H](O[C@H]4[C@H](O)[C@@H](O)[C@@H](O[C@H]5[C@H](O)[C@@H](O)[C@@H](O[C@H]6[C@H](O)[C@@H](O)[C@@H](O[C@H]7[C@H](O)[C@@H](O)[C@@H](O[C@H]1[C@H](O)[C@H]2O)O[C@@H]7CO)O[C@@H]6CO)O[C@@H]5CO)O[C@@H]4CO)O[C@@H]3CO`, the activity, negative = cell killing in assay [1] (setting [4]) was -13.8%; in assay [1] (setting [5]) it was -5.74%; in assay [1] (setting [6]), -2.87%. Further, the Potency entry with astro was “inactive”. Besides, the max response in assay [2] was 1.3% and 2.85%. Also, in assay [3], the result was inactive.
Regarding `CC(C)(C)CC(C)(C)c1ccc(OCCO)cc1`, the activity, negative = cell killing in assay [1] (setting [4]) is -26.2%; in assay [1] (setting [6]) it was -20.5%. The Potency in assay [1] (tumour line D) is 10 µM (active); with astro, 35.5 µM (active). Also, the max response in assay [2] is -14.4%.
As to `O=C(O)CCCC/C=C(\c1ccccc1)c1cccnc1`, the activity, negative = cell killing was -6.07% in assay [1] (setting [4]), -10.6% in assay [1] (setting [5]) and -17.1% in assay [1] (setting [6]). The Potency entry in the assay with astro is “inactive”.
Consider `O=C(O)Cc1nn(Cc2ccc(Br)cc2F)c(=O)c2ccccc12`, for which the activity, negative = cell killing in assay [1] (setting [4]) was -21.4%; in assay [1] (setting [5]) it was -12.1%. Besides, in the assay with astro, the Potency result is “inactive”.
Consider `Cc1cc(=O)c(C(=O)N[C@@H](C(=O)N[C@@H]2C(=O)N3C(C(=O)O)=C(CSc4nnnn4C)CS[C@H]23)c2ccc(O)cc2)c[nH]1`, for which the activity, negative = cell killing is -7.34% in assay [1] (setting [4]), 13% in assay [1] (setting [5]) and -6.97% in assay [1] (setting [6]). The Potency entry in the assay on astro was “inactive”.
In the case of `Oc1cccc(O)c1O`, the activity, negative = cell killing in assay [1] (setting [4]) is -15.1%; in assay [1] (setting [5]) it was 2.75%; in assay [1] (setting [6]) it was 15.2%. Also, the Potency entry with astro was “inactive”. For the same compound, in assay [2], the max response is -3.92%. Besides, the result in assay [3] was inactive.
For `CS(=O)(=O)c1ccc([C@@H](O)[C@@H](COC(=O)CN)NC(=O)C(Cl)Cl)cc1`, the activity, negative = cell killing in assay [1] (setting [4]) is -20.1%; in assay [1] (setting [6]) it was -21.6%. In addition, in the assay with astro, the Potency entry was “inactive”.
Take `CO[C@H]1O[C@@H]2O[C@@]3(C)CC[C@H]4[C@H](C)CC[C@@H]([C@H]1C)[C@@]24OO3`: the activity, negative = cell killing in assay [1] (setting [4]) was -14.7%; in assay [1] (setting [5]), 1.49%; in assay [1] (setting [6]) it was -10.2%. Besides, the Potency result with astro is “inactive”.
On to `CO/N=C(/C(=O)N[C@@H]1C(=O)N2C(C(=O)O)=C(COC(N)=O)CS[C@H]12)c1ccco1`, for which the activity, negative = cell killing in assay [1] (setting [4]) was 3.13% and -9.26%; in assay [1] (setting [5]), -9.35% and -16.7%; in assay [1] (setting [6]) it was 6.13% and -0.48%. Moreover, the Potency entry in the assay with astro is “inactive”. Moreover, in assay [2], the max response is -2.68%. The call in assay [3] was inactive.
Turning to `ClC(Cl)Cl`, the activity, negative = cell killing is 0.236% in assay [1] (setting [4]), -13.8% in assay [1] (setting [5]) and -5.54% in assay [1] (setting [6]). Also, in the assay on astro, the Potency result was “inactive”. In addition, the max response in assay [2] is -6.93%. For the same compound, the call in assay [3] was inactive.
Regarding `CNC(C)CCC=C(C)C` (centres undefined), the activity, negative = cell killing in assay [1] (setting [4]) was -23.7%. For the same compound, the Potency in assay [1] (tumour line A) was 11.2 µM (active). In addition, the Potency entry with astro was “inactive”.
On to `CC(=C\c1ccccc1)/C=C1/SC(=S)N(CC(=O)O)C1=O`, for which the results for the activity, negative = cell killing in assay [1] (setting [5]) and in assay [1] (setting [6]) were -25% and -14.3%, respectively. The Potency entry in the assay on astro was “inactive”.
With `O=C(/C=C/c1cccc(F)c1)NC1CC1`, the activity, negative = cell killing in assay [1] (setting [4]) was -18.1%; in assay [1] (setting [5]), -4.02%; in assay [1] (setting [6]), -17.9%. Moreover, in the assay with astro, the Potency result is “inactive”.
Turning to `Cn1c(=O)c2c(ncn2CCOC(=O)C(C)(C)Oc2ccc(Cl)cc2)n(C)c1=O`, the activity, negative = cell killing was -17% in assay [1] (setting [4]) and -18.4% in assay [1] (setting [6]). The Potency entry in the assay on astro was “inactive”.
For the compound `CN(C)CCC=C1c2ccccc2C(C)(C)c2ccccc21`, the Potency in the assay on astro is 17.8 µM (active).
Take `Cc1cc(-c2ccc(N=Nc3c(S(=O)(=O)O)cc4cc(S(=O)(=O)O)cc(N)c4c3O)c(C)c2)ccc1N=Nc1c(S(=O)(=O)O)cc2cc(S(=O)(=O)O)cc(N)c2c1O`: the Potency with astro is 8.91 µM (active).
On the same count and under the same terms, next, `CC[C@@H](C(=O)[C@@H](C)[C@@H](O)[C@H](C)[C@@H]1O[C@@H]([C@@H](CC)C(=O)O)CC[C@@H]1C)[C@H]1O[C@]2(C=C[C@@H](O)[C@]3(CC[C@@](C)([C@H]4CC[C@](O)(CC)[C@H](C)O4)O3)O2)[C@H](C)C[C@@H]1C`: 7.94 µM (active); `COc1ccc2c(c1)OC(C)(C)C(c1ccccc1)C2c1ccc(OCCN2CCCC2)cc1` (centres undefined): 35.5 µM (active).
For `CC(C)C[C@H](NC(=O)[C@@H](Cc1c[nH]c2ccccc12)NC(=O)[C@H](Cc1ccc(O)cc1)NC(=O)[C@H](CO)NC(=O)[C@H](Cc1c[nH]c2ccccc12)NC(=O)[C@H](Cc1cnc[nH]1)NC(=O)[C@@H]1CCC(=O)N1)C(=O)N[C@@H](CCCN=C(N)N)C(=O)N1CCC[C@@H]1C(=O)NCC(N)=O`, the activity, negative = cell killing in assay [1] (setting [4]) is -6.78%; in assay [1] (setting [6]), -22.9%. Moreover, in the assay on astro, the Potency result is “inactive”.
With `CN=C1C=CC(=C(c2ccc(N(C)C)cc2)c2ccc(N(C)C)cc2)C=C1`, the Potency in the assay with astro is 11.2 µM (active).
The same measure, in the same setting: next, `CCN(CC)CCOc1ccc2nc(N(C)C)sc2c1`: “inactive”.
Take `C=C1c2c(Cl)ccc(O)c2C(O)=C2C(=O)[C@]3(O)C(O)=C(C(N)=O)C(=O)[C@@H](N(C)C)[C@@H]3[C@@H](O)[C@H]12`: the activity, negative = cell killing in assay [1] (at 20 µM (top of the series), tumour line C) is 3.1%; in assay [1] (at 21.2 µM (top of the series), tumour line D), -28.3%. Moreover, the Potency result in the assay on astro is “inactive”.
For `CCN(CC)C(=O)c1cccnc1`, the activity, negative = cell killing was -8.29% in assay [1] (setting [4]) and -25.5% in assay [1] (setting [6]). The Potency entry with astro is “inactive”.
Turning to `CC[C@@]1([C@@H]2O[C@@H]([C@H]3O[C@@](O)(CO)[C@H](C)C[C@@H]3C)C[C@@H]2C)CC[C@H]([C@]2(C)CC[C@]3(C[C@H](O)[C@@H](C)[C@@H]([C@@H](C)[C@@H](OC)[C@H](C)C(=O)O)O3)O2)O1` (stereo in doubt), the Potency in the assay on astro is 14.1 µM (active).
Regarding `COC(=O)CC[C@H](N)C(=O)O`, the activity, negative = cell killing was -13.7% in assay [1] (setting [4]) and -12.9% in assay [1] (setting [5]). Further, the Potency entry with astro was “inactive”.
With `CCCCCCCCCC(=O)NO`, the activity, negative = cell killing was -14.3% in assay [1] (setting [4]); -21.2% and 7.01% in assay [1] (setting [6]). The Potency entry with astro is “inactive”.
Turning to `CNC(=O)C[C@@H](N)C(=O)N[C@@H](C(=O)N[C@@H]1C(=O)N2[C@@H]1SC(C)(C)[C@@H]2C(=O)O)c1ccc(O)cc1`, the activity, negative = cell killing in assay [1] (setting [4]) is -11.1%; in assay [1] (setting [6]) it was -11.3%. The Potency entry in the assay on astro was “inactive”.
